Results: PubChem BioAssay AID485314 (National Center for Advancing Translational Sciences (NCATS), 2010)
Several values for one entry are separate records, joined by “and”; a condition that tells them apart may be missing. Identical values can stand only once. The whole screen tested about 340,000 compounds, of which about 4,500 (1.3%) were called active. Entries that show only a call come without a potency. Not shown: some 5% with an inconclusive outcome. Calls come from the whole dose curve; as a rule, active = well fitted inhibition curve with a large enough effect; inconclusive = small, poorly fitted or top-dose-only effect, or another doubt; inactive = no such curve, though single readings can be large or run the other way. The full list was thinned out, with actives kept by preference.

Biological target: DNA polymerase beta (Homo sapiens) (UniProt P06746)
Experiment: qHTS Assay for Inhibitors of DNA Polymerase Beta
Conditions: Pol beta primer extension/strand displacement, fluorescence kinetic; series mostly up to 114 µM
How it was run: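 Human Pol beta at 10 nM; strand-displacement substrate 50 nM final. Compound exposure 15 min at room temperature before start, reaction 10 min at room temperature.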
Potency is the fitted concentration of half-maximal effect.

Compound	Potency
CCOC(=O)c1ccc(S(=O)(=O)N(CCO)Cc2cc3cc(OC)c(OC)cc3[nH]c2=O)cc1	inactive
O=C(c1cc2c(s1)CCC2)N1CCN(c2ccccc2)CC1	17.8 µM (active)
O=C(CSc1ncc(-c2ccccc2)[nH]1)Nc1ccc(F)cc1F	inactive
O=C(N/N=C/c1ccccn1)c1cccc(NC(=O)c2ccc(Cl)cc2)c1	inactive
COc1ccc(C2CC(c3ccccc3)=NN2C(=O)COC(=O)COc2ccccc2)cc1 (stereo unspecified)	inactive
CCCS(=O)(=O)Nc1cccc(-c2cn3ccsc3n2)c1	inactive
COc1ccc(NC(=O)CSc2nc(NS(=O)(=O)c3ccc(C)cc3)cc(=O)[nH]2)cc1	17.8 µM (active)
CC(=O)c1ccc(S(=O)(=O)N2CCN(C(=O)/C=C/c3ccc4ccccc4n3)CC2)cc1	11.2 µM (active)
Cc1ccc2nc(-c3ccc(O)cc3)c(Nc3ccc4c(c3)OCO4)n2c1	inactive
COc1cc(CNCCSc2nnnn2C)ccc1OCc1ccc(Cl)cc1Cl	inactive
CCOC(=O)Cc1csc(SCc2cc(=O)oc3cc(O)ccc23)n1	inactive
CCOc1ccc(Nc2nc3c(S(=O)(=O)c4cccc(Cl)c4)nnn3c3ccsc23)cc1	inactive
COc1cccc(NC(=O)N(Cc2cn(C)c3ccccc23)C2CCCCCC2)c1	inactive
CCOc1ccc(NC(=O)c2c(NC(=O)Cc3ccccc3)sc3c2CCCCC3)cc1	inactive
Cc1ccc(O)c(/C=N/NC(=O)COc2ccc3c(C)cc(=O)oc3c2)c1	22.4 µM (active)
COc1ccccc1CN1CCC(CNC(=O)c2cnn(-c3cccc(Cl)c3)c2C2CCN(C(=O)OC(C)(C)C)CC2)CC1	inactive
Cc1ccc(NC(=O)c2nc(S(=O)(=O)Cc3cccc(C)c3)ncc2Cl)cc1	inactive
CC(C)Cn1c(=O)c2ccccc2n2c(-c3cccc(Cl)c3)nnc12	inactive
COc1ccccc1NC(=O)COC(=O)Cc1ccc(S(=O)(=O)N2CCCCC2)s1	inactive
CCOC(=O)c1cc(Sc2ccccc2N)cc(C(=O)OCC)n1	25.1 µM (active)
CCNC(=S)N1CCC(c2nc3cc(C)c(C)cc3[nH]2)CC1	inactive
Cc1ccc(C)c(N2CCN(C(=O)Cn3nc(C)c4sc5ccccc5c4c3=O)CC2)c1	inactive
O=C(O)C1=C[C@H](c2cccs2)C[C@H](OCCCCO)O1	inactive
COc1ccccc1/C=C/c1nc(C#N)c(NC(C)c2ccccc2)o1 (stereo unspecified)	inactive

Compound	Potency
CCOC(=O)CCc1c(C)c2ccc(OCc3nn[nH]n3)c(C)c2oc1=O	inactive
CC1(C)N=C(SCc2ccccc2Cl)c2ccccc2N1	inactive
CCc1ccc(NC(=O)N2CCN(C(=O)c3nsc4ccccc34)CC2)cc1	inactive
Cc1ccc(Nc2c(-c3ccc(N(C)C)cc3)nc3nc[nH]n23)cc1	inactive
Cc1nnc(NC(=O)/C=C/c2ccco2)s1	31.6 µM (active)
Cn1c(NN)nc2sc3c(c2c1=O)CCC3	89.1 µM (active)
O=C(/C=C/c1ccccc1)N1CCN(Cc2cc(=O)n3nc(-c4ccccc4F)sc3n2)CC1	inactive
CCc1cccc(NC(=O)CN(C)S(=O)(=O)c2ccc3[nH]c4c(c3c2)CCCC4)c1	inactive
O=S(=O)(NCCNS(=O)(=O)c1ccccc1)c1ccccc1	inactive
c1ccc(CSc2nnc(-c3ccco3)c(-c3ccco3)n2)cc1	7.94 µM (active)
COc1ccc(N2CCN(S(=O)(=O)c3ccc(-c4coc(C)n4)cc3)CC2)cc1	31.6 µM (active)
CC(=O)c1ccc(S(=O)(=O)N2CCC3(CC2)OCCO3)cc1	inactive
COc1ccc(NC(=O)CSc2nc(N)c(-c3ccccc3)c(=O)[nH]2)cc1	inactive
O=C(/C=C/c1ccco1)Nc1ccc(Oc2ccccc2)cc1	inactive
COc1ccc(CNC(=O)CSCc2nc(-c3ccccc3F)oc2C)cc1	inactive
CCOc1ccc(S(=O)(=O)Nc2ccc3oc4c(c3c2)CC(C)CC4)cc1 (stereo unspecified)	inactive
Fc1ccc(Nc2nc(SCc3ccccc3Cl)nc3ccccc23)cc1	inactive
O=C(CSc1ccc(-c2ccco2)nn1)NCc1ccc2c(c1)OCO2	15.8 µM (active)
O=C(NCCCCCCNC(=O)NCc1ccco1)NCc1ccco1	inactive
CCN(CC)S(=O)(=O)c1nnc(NC(=O)COc2ccccc2Cl)s1	inactive
CC(C)c1ccc(NC(=O)Cn2ncc3ccccc32)cc1	inactive
CCC(=O)N1CCc2cc(S(=O)(=O)NC(C(=O)Nc3ccc(C(C)=O)cc3)C(C)C)ccc21 (stereo unspecified)	inactive
CSCCC(NC(=O)c1ccco1)C(=O)OCC(=O)Nc1ncc(Cl)c(C)c1Cl (stereo unspecified)	inactive
Cc1cccc(C(=O)OCC(=O)Nc2ccc(F)cc2)c1	inactive

Compound	Potency
CCOC(=O)c1c(NC(=O)c2ccc(S(=O)(=O)N(CC)CC)cc2)sc2c1CCCCC2	inactive
Cc1ccc(-c2cc(C(=O)NN)n[nH]2)o1	inactive
CCC(C)Nc1oc(-c2ccc(COc3ccc(Cl)cc3)o2)nc1C#N (stereo unspecified)	inactive
Cc1cc(/C=C2\SC(=Nc3ccc(N4CCOCC4)cc3)N(C)C2=O)c(C)n1-c1cccnc1	inactive
CN=C1S/C(=C\c2c(OC)cc(OC)cc2OC)C(=O)N1C	inactive
Fc1ccc(C(Nc2ccc(Cl)c(C(F)(F)F)c2)c2nnc(-c3ccccc3)o2)cc1 (stereo unspecified)	inactive
O=c1c2ccccc2oc2nc(C3CCCCC3)n(Cc3ccco3)c(=O)c12	inactive
Cc1ccc(-c2cc(C(=O)N/N=C/C=C/c3ccccc3)n[nH]2)o1	17.8 µM (active)
CCC(=O)Nc1cccc(-c2nc3cc(C)ccc3o2)c1	inactive
Cc1ccc(S(=O)(=O)N2CCCc3cc(NS(=O)(=O)c4cc(C)ccc4C)ccc32)cc1	inactive
CC1=Nc2cc(C(=O)NCc3ccc(C)cc3)ccc2Sc2ccc(Cl)cc21	inactive
COc1ccc(OCc2nnc3n2N=C(c2ccccc2)C(CC(=O)O)S3)cc1 (stereo unspecified)	22.4 µM (active)
O=C(CSC1=Nc2ccccc2C2=NC(CC(=O)NCc3ccco3)C(=O)N12)NCc1ccco1 (stereo unspecified)	39.8 µM (active)
CC(=O)c1ccc(N2CCN(C3C(=O)c4ccccc4N3C(C)=O)CC2)cc1 (stereo unspecified)	inactive
CCN1CCN(c2ncnc3c2cnn3-c2ccc(C)c(C)c2)CC1	inactive
Cc1ccccc1OCCSc1nc2ccc(NC(=O)c3ccco3)cc2s1	inactive
O=C(COC(=O)c1ccc(F)cc1F)Nc1ncccn1	35.5 µM (active)
C=CCOc1ccc(/C=C2\SC(=S)N(CCC(=O)O)C2=O)cc1	inactive
Cc1ccc(Cl)cc1NC(=O)Cc1ccc(-n2c(C)nc3cccnc32)cc1	inactive
Cc1ccc(OCC(=O)OCc2cc(=O)n3nc(C4CC4)sc3n2)cc1	inactive
COc1cc(NC(=O)CN2CCN(S(=O)(=O)c3ccc(Br)cc3)CC2)cc(OC)c1	inactive
COc1ccc(-n2nc(C(=O)NCCc3ccc(Cl)cc3)c3c4ccccc4n(C)c3c2=O)cc1Cl	inactive
COc1ccc(-c2nc3sc(CCNC(=O)C(C)(C)C)c(C)n3n2)cc1	inactive
Cc1nn(-c2ccccc2)c(-n2cccc2)c1C(=O)O	inactive

Compound	Potency
COc1cccc(NC(=O)C(=O)NCC(c2ccc3c(c2)OCO3)N2CCN(C)CC2)c1 (stereo unspecified)	inactive
Cc1c(C(=O)NCc2ccccc2Br)oc2ccc3c(c12)C(=O)CC(C)(C)O3	inactive
COc1ccc(-c2noc(-c3ccc(N4CCN(c5ccccc5)CC4)c([N+](=O)[O-])c3)n2)cc1OC	89.1 µM (active)
O=C(NC1CCCCC1)C1CCCN(S(=O)(=O)c2ccc(Br)s2)C1 (stereo unspecified)	inactive
CC(C)(C)c1ccc(OCC(=O)N2CCC(c3nc4ccccc4s3)CC2)cc1	inactive
Cc1ccc(OCC(=O)Nc2ccc(-c3nnc(-c4ccco4)o3)cc2)cc1	14.1 µM (active)
CCOCCn1c(-c2ccccc2)nc2ccccc21	inactive
O=C(CS(=O)(=O)c1cccc2nsnc12)N1CCN(c2cccc(Cl)c2)CC1	inactive
O=C(c1ccc(O)cc1)c1ccc(C(=O)O)c(C(=O)O)c1	35.5 µM (active)
O=C(OCc1cc(=O)n2nc(C3CC3)sc2n1)c1ccccc1Cl	inactive
Cc1cccc(-n2ccnc2SCC(=O)Nc2cccc3ccccc23)c1C	inactive
O=C(CC(c1ccccc1)c1cc(Cl)ccc1O)NCCN1CCOCC1 (stereo unspecified)	inactive
Cc1cc2c(cc3c(SCc4cccc(Cl)c4)nnc(C)n32)o1	inactive
COc1cccc(NC(=O)c2ccc3nc(CCc4ccccc4)oc3c2)c1	inactive
Nc1ccc(-c2sc(N)nc2-c2ccccc2)cc1	inactive
CCOC(=O)c1c(NC(=O)Cc2coc3ccc(CC)cc23)sc2c1CCC2	inactive
CCn1c(C)c(C)c2cc(C(=O)NCCc3cc(OC)ccc3OC)ccc21	inactive
CC(C)c1ccc2c(c1)c(SC(C)(C)C)c(CC(C)(C)C(=O)O)n2Cc1ccc(Cl)cc1	50.1 µM (active) and 31.6 µM (active)
O=C(CC1CCCCC1)NCc1ccco1	inactive
COc1cccc(-c2nnc3n(CCc4ccccc4)c(=O)c4ccccc4n23)c1O	inactive
COc1ccc(C(=O)NNC(=S)NC(=O)c2ccccc2)cc1	inactive
O=C(COc1ccc(/C=N/NC(=O)c2ccc(O)cc2)cc1)Nc1ccc([N+](=O)[O-])cc1	2.24 µM (active)
COc1ccc(N2CCN(S(=O)(=O)CCNC(=O)C(c3ccccc3)c3ccccc3)CC2)cc1	inactive
CC(=O)c1cccc(Nc2ccc3cc(S(=O)(=O)N4CCC(C)CC4)ccc3n2)c1	inactive

Compound	Potency
CCc1nnc(NC(=O)C2CCCN2S(=O)(=O)c2ccccc2)s1 (stereo unspecified)	inactive
COc1ccc([N+](=O)[O-])cc1NC(=O)COC(=O)/C=C/c1ccco1	inactive
COc1ccc(N(Cc2cc3ccc(C)cc3[nH]c2=O)S(=O)(=O)c2ccccc2)cc1	inactive
CCCc1cc(=O)n2[nH]c(NCc3ccc(CC)cc3)nc2n1	inactive
O=S(=O)(c1ccccc1)c1nc(-c2ccc(Cl)cc2Cl)oc1N1CCCCC1	inactive
Cc1nn(CC(=O)O)c(=O)c2cc3cc(F)ccc3n12	inactive
COc1ccc(C)cc1NC(=O)C(=O)NCCc1sc(-c2cccc(C)c2)nc1C	inactive
Cc1cc(C)n2nc(SCC(=O)NC(=O)NCc3ccco3)nc2n1	inactive
Cc1cc(C)c(/C=C/c2onc(C)c2S(=O)(=O)N2CCC(C(=O)Nc3ccc(Cl)cc3C)CC2)c(C)c1	inactive
COc1ccc(-n2c(C)nc3c(cnn3-c3ccc(F)cc3)c2=O)cc1	inactive
Clc1ccccc1CSc1nnc(-c2ccco2)c(-c2ccco2)n1	4.47 µM (active)
CC(C)(C)c1ccc(C(=O)N2CCC(c3nc(-c4ccc(S(=O)(=O)N5CCCC5)cc4)no3)CC2)cc1	inactive
Cc1ccc(-n2nc(C)c(C(=O)O)c2-n2cccc2)cc1	12.6 µM (active)
CC(=O)c1ccc(NC(=O)CSc2nc(-c3ccccc3F)nc3c2c(=O)n(C)c(=O)n3C)cc1	inactive
O=S(=O)(NCC1OCCc2ccccc21)c1ccccc1 (stereo unspecified)	inactive
Cc1ccc(-c2nnc(SCC(=O)NCc3ccccc3)nc2-c2ccc(C)cc2)cc1	inactive
COC(=O)COc1ccc2c(c1C)O/C(=C\c1ccco1)C2=O	50.1 µM (active)
Cc1cc(C)c(-c2n[nH]c3c2C(c2ccccc2F)N(CCO)C3=O)c(O)c1 (stereo unspecified)	inactive
CCOC(=O)c1cc(-c2ccccc2)n(CCC(=O)Nc2ccccc2CC)c1C	inactive
Cc1cccc(NC(=O)c2nnn(CC(=O)Nc3ccc(C(C)C)cc3)c2N)c1C	inactive
